Out of some 5,500 compounds screened, about 2,000 (36%) were called active. Roughly 18% stayed inconclusive and do not appear here. Rule as the data show it: active = normalized growth mostly below about 0.91 (no sharp cut-off); inconclusive = no clear call, values can overlap the other calls; inactive = mostly above about 0.92. The list shows a part of the results.
Assay: chemical genetic growth profiling, strain panel (AID 1159580);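 also: tested at 20 µM; growth read once vehicle control cultures reached saturation at 30 °C; 1 = growth at the plate median or of vehicle wells; lower values mean less growth of the strain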
Settings: S. cerevisiae deletion strains, growth OD

Measured: normalized growth

CC(=O)OC1C(=O)C2(C)C(O)CC3OCC3(OC(C)=O)C2C(OC(=O)c2ccccc2)C2(O)CC(OC(=O)C(O)C(NC(=O)c3ccccc3)c3ccccc3)C(C)=C1C2(C)C (stereo unspecified)
inactive: locus YCL061C, strain MRC1 (second series), hits give low values 0.996 | locus YDR363W, strain ESC2, hits give low values 0.984 | locus YER002W, strain NOP16, hits give low values 1 | locus YMR307W, strain GAS1, hits give low values 0.975 | locus YNL128W, strain TEP1, hits give low values 1 | locus YNL197C, strain WHI3, hits give low values 0.981 | locus YNL224C, strain SQS1, hits give low values 1.03 | locus YPL241C, strain CIN2, hits give low values 0.995

CC(=O)O[C@H]1C(=O)[C@@]2(C)C([C@H](OC(=O)c3ccccc3)[C@]3(O)C[C@H](O)C(C)=C1C3(C)C)[C@]1(OC(C)=O)CO[C@@H]1C[C@@H]2O (stereo partly specified)
inactive: locus YAL021C, strain ccr4, hits give low values 0.974 | locus YAL026C, strain drs2, hits give low values 0.983 | locus YAL030W, strain snc1, hits give low values 1 | locus YBL061C, strain skt5, hits give low values 1.02 | locus YBR009C, strain hhf1, hits give low values 0.986 | locus YBR023C, strain chs3, hits give low values 0.998 | locus YBR171W, strain sec66, hits give low values 1 | locus YBR231C, strain swc5, hits give low values 1 | locus YBR279W, strain paf1, hits give low values 0.999 | locus YCL011C, strain gbp2, hits give low values 1 | locus YCL016C, strain dcc1, hits give low values 1.01 | locus YCL069W, strain vba3, hits give low values 0.98 | locus YCR088W, strain abp1, hits give low values 0.986 | locus YDL005C, strain med2, hits give low values 1 | locus YDL040C, strain nat1, hits give low values 0.999 | locus YDR001C, strain nth1, hits give low values 0.99 | locus YDR069C, strain doa4, hits give low values 1.02 | locus YDR137W, strain rgp1, hits give low values 1.05 | locus YDR159W, strain sac3, hits give low values 1.01 | locus YDR195W, strain ref2 0.946 | locus YDR297W, strain sur2, hits give low values 0.977 | locus YDR334W, strain swr1, hits give low values 0.969 | locus YDR335W, strain msn5, hits give low values 0.993 | locus YDR392W, strain spt3, hits give low values 0.985 | locus YEL003W, strain gim4, hits give low values 0.991 | locus YEL037C, strain rad23, hits give low values 0.983 | locus YEL061C, strain CIN8 (second series), hits give low values 0.981 | locus YER015W, strain faa2, hits give low values 1 | locus YER016W, strain bim1, hits give low values 1.01 | locus YER111C, strain swi4, hits give low values 1 | locus YER155C, strain BEM2 (second series), hits give low values 1.01 | locus YFR010W, strain ubp6, hits give low values 0.985 | locus YGL167C, strain pmr1, hits give low values 1 | locus YGL173C, strain kem1, hits give low values 0.998 | locus YGL227W, strain vid30, hits give low values 0.992 | locus YGL240W, strain doc1, hits give low values 1 | locus YGL253W, strain hxk2, hits give low values 0.99 | locus YHR013C, strain ard1, hits give low values 1 | locus YHR027C, strain rpn1, hits give low values 1 | locus YHR030C, strain SLT2, hits give low values 0.988 | locus YHR079C, strain IRE1, hits give low values 0.995 | locus YHR142W, strain chs7, hits give low values 0.984 | locus YJL092W, strain hpr5, hits give low values 0.998 | locus YJL095W, strain BCK1 (second series), hits give low values 0.995 | locus YJL095W, strain BCK1, hits give low values 0.995 | locus YJL115W, strain asf1, hits give low values 0.973 | locus YJL129C, strain trk1, hits give low values 0.982 | locus YJL154C, strain vps35, hits give low values 0.98 | locus YJL164C, strain tpk1, hits give low values 1 | locus YJL166W, strain qcr8, hits give low values 1 | locus YJR066W, strain TOR1, hits give low values 0.94 | locus YKL160W, strain elf1, hits give low values 1.01 | locus YKR026C, strain gcn3, hits give low values 0.985 | locus YKR091W, strain srl3, hits give low values 1.01 | locus YLL001W, strain dnm1, hits give low values 1 | locus YLL026W, hits give low values 0.999 | locus YLL041C, strain sdh2, hits give low values 0.985 | locus YLR027C, strain aat2, hits give low values 0.988 | locus YLR113W, strain HOG1, hits give low values 1.01 | locus YLR221C, strain rsa3, hits give low values 0.994 | locus YLR258W, strain gsy2, hits give low values 0.999 | locus YLR262C, strain YPT6 (second series), hits give low values 1 | locus YLR320W, strain mms22, hits give low values 1.01 | locus YLR342W, strain FKS1, hits give low values 1.01 | locus YLR357W, strain rsc2, hits give low values 0.968 | locus YLR370C, strain arc18, hits give low values 0.984 | locus YLR384C, strain iki3, hits give low values 0.981 | locus YML120C, strain ndi1, hits give low values 1.01 | locus YMR058W, strain fet3, hits give low values 0.99 | locus YMR125W, strain sto1, hits give low values 0.993 | locus YMR129W, hits give low values 0.988 | locus YMR205C, strain PFK2, hits give low values 0.989 | locus YMR231W, strain pep5, hits give low values 1 | locus YNL071W, strain lat1, hits give low values 0.979 | locus YNL183C, strain NPR1, hits give low values 0.953 | locus YNL209W, strain ssb2, hits give low values 0.987 | locus YNL248C, strain rpa49, hits give low values 0.974 | locus YNL322C, strain KRE1 (second series), hits give low values 1.01 | locus YNR049C, strain mso1, hits give low values 1.01 | locus YOR001W, strain rrp6, hits give low values 0.982 | locus YOR070C, strain gyp1, hits give low values 0.987 | locus YOR080W, strain dia2, hits give low values 0.993 | locus YOR083W, strain WHI5, hits give low values 1.01 | locus YOR106W, strain vam3, hits give low values 1.01 | locus YOR231W, strain MKK1, hits give low values 0.973 | locus YOR265W, strain rbl2, hits give low values 0.969 | locus YOR270C, strain vph1, hits give low values 0.888 | locus YOR290C, strain snf2, hits give low values 1.02 | locus YPL051W, strain arl3, hits give low values 1.01 | locus YPL078C, strain atp4, hits give low values 0.996 | locus YPL106C, strain sse1, hits give low values 0.987 | locus YPL240C, strain hsp82, hits give low values 0.995 | locus YPL256C, strain CLN2, hits give low values 0.966

Source: PubChem BioAssay AID1159580 (chemical genetic matrix, 2015)
